High-throughput results: PubChem, several laboratories
GC-A act – GC-A (human) enzyme activation | activation, % at 10 µM | P16066 | HEK293 GC-A cells, cGMP TR-FRET, EC30 ANP; 0% at EC30 ANP, 100% saturating ANP | 0.14% of 370,000 active | AID 1671463; in the data active = activation above about 40%
PLCg1 inh – PLC-gamma1 (human) inhibition, primary screen | purified PLC-gamma1, fluorogenic substrate, fluorescence | 0.84% of 370,000 active | AID 720700 | inhibition, % at 12.2 µM
NPR2 activator – GC-B (human) receptor activation | activation, % at 10 µM | AID 1920062 | HEK293-GC-B cells, CNP EC30, cGMP TR-FRET; 0% at EC30 CNP, 100% saturating CNP | 0.11% of 370,000 active | P20594;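 active = activation at 10 µM reaching about 35% in either raw or pattern-adjusted values, limit read from the data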
Target sequence (P20594 whole entry, looked up): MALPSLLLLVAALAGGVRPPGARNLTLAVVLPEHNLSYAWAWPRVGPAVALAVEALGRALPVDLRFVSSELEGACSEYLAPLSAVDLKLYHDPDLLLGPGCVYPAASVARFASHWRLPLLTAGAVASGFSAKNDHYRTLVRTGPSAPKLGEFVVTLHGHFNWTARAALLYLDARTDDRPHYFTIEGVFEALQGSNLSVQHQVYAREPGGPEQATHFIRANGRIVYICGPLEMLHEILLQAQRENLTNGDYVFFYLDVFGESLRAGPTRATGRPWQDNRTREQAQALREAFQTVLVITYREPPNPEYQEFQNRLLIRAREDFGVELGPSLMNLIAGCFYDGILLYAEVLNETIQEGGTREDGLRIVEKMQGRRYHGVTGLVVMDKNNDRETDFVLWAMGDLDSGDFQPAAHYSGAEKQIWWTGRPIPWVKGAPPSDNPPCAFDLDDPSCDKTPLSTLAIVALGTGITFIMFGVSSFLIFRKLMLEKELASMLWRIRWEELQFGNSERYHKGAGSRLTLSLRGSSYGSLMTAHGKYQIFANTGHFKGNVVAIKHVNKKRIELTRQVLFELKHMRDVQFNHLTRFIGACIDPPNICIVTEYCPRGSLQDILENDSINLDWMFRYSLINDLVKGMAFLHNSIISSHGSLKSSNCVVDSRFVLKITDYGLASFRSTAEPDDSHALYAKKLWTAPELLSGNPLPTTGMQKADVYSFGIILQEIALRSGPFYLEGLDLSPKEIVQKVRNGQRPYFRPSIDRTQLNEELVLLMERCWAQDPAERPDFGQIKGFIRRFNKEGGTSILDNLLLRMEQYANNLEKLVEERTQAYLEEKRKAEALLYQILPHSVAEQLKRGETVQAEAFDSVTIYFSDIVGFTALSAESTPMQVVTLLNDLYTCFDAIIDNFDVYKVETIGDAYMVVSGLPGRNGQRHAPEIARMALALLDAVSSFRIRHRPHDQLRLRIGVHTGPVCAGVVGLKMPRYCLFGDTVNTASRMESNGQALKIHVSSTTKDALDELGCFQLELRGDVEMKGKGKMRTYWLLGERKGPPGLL
PLCb3 inh – inhibitors of human phospholipase C beta3. Q01970. Purified PLC-beta3, fluorogenic substrate, fluorescence. inhibition, % at 12.2 µM. 0.18% of 370,000 active. AID 720704; in the data active = inhibition above about 11%
PLCg1 ctr – inhibits human PLC-gamma1 in PLC-beta3 counter-screen. shares compounds with PLCg1 inh. purified PLC-gamma1, fluorogenic substrate, fluorescence. inhibition, % at 12.3 µM. 3.1% of 3,300 active. AID 743258
PLCbeta3 conf – confirmation of human PLC-beta3 inhibitors. purified PLC-beta3, fluorogenic substrate fluorescence. AID 743261. inhibition, % at 12.3 µM. shares compounds with PLCg1 inh. 1% of 3,300 active; in the data active = inhibition above about 11%
A number is an active result; 0 = inactive; - = no result shown. The list is not random: actives were taken first. Their share in the collection is about 1.2%. Rule as the data show it, unless noted: active = inhibition above about 9.5%; inactive = the rest.

SMILES | GC-A act | PLCg1 inh | NPR2 activator | PLCb3 inh | PLCg1 ctr | PLCbeta3 conf
Cc1ccc(C(=O)N[C@H](C(=O)OCc2nnc(-c3ccccc3)o2)C(C)C)cc1 | 0 | 0 | 0 | 0 | - | -
CCCC(=O)Nc1cc(C(=O)O)ccc1Sc1ccc(C)cc1 | 0 | 0 | 0 | 0 | - | -
O=C(CNC(=O)c1ccc(Cl)cc1Cl)OCc1ccccc1 | 0 | 0 | 0 | 0 | - | -
COCCCn1c(=O)c2ccccc2n(Cc2ccc(C)cc2)c1=O | 0 | 0 | 0 | 0 | - | -
Nc1ncnc(Nc2ccccc2)n1 | 0 | 0 | 0 | 0 | - | -
O=C(NCCc1ccncc1)C(F)(F)F | 0 | 11.4 | 0 | 0 | 0 | 0
Cc1ccc(C(=O)CCC(=O)OCC(=O)Nc2ccc3[nH]c(=O)[nH]c3c2)cc1 | 0 | 0 | 0 | 0 | - | -
Cc1ccc(-n2c(Cc3cccs3)nnc2SCC(=O)Nc2cccc3ccccc23)cc1 | 0 | 13 | 0 | 0 | 0 | 0
NC(=O)c1cc(S(=O)(=O)NCCc2ccc(Cl)cc2)cs1 | 0 | 12 | 0 | 0 | 0 | 0
CC1(C(=O)Nc2ccc3ccccc3c2)CCC(=O)N1CCOc1ccccc1 (stereo not drawn) | 0 | 0 | 0 | 0 | - | -
CC(C)C(OC(=O)c1cc2c(s1)CCCCC2)C(=O)NC(N)=O (stereo not drawn) | 0 | 18 | 0 | 0 | 0 | 0
O=C(NNC(=O)C1CC=CCC1C(=O)O)c1ccc(Cl)cc1 (stereo not drawn) | 0 | 0 | 0 | 0 | - | -
CN(C)c1cc(Nc2ccc(O)cc2)c([N+](=O)[O-])c2nonc12 | 0 | 0 | 0 | 0 | - | -
COc1ccc(C(=O)C2CCCN(C(=O)CSC)C2)cc1OC (stereo not drawn) | 0 | 14.0 | 0 | 0 | 0 | 0
COc1cc2c(cc1OC)C(O)=CC(=O)C2=O | 0 | 0 | 0 | 0 | - | -
CCCCn1nnnc1C(c1ccccc1)N1CCN(c2cccc(C(F)(F)F)n2)CC1 (stereo not drawn) | 0 | 10 | 0 | 0 | 0 | 0
CCN(CC)c1ccc(C(=O)NNC(=O)c2ccc3c(=O)n4c(nc3c2)CCC4)cc1 | 0 | 0 | 0 | 0 | - | -
Clc1ccc(-c2nnc(-c3ccc(Br)o3)o2)c(Cl)c1 | 0 | 0 | 0 | 0 | - | -
CC(C)(C)NC(=O)C[C@H]1C[C@H](C(=O)N2CCCCC2)[C@@]2(CCc3ccccc3)c3[nH]c4ccc(Cl)cc4c3CCN2C1=O | 0 | 11 | 0 | 11 | 0 | 0
COc1ccc(C(CC(=O)c2ccccc2)CC(=O)c2ccccc2)cc1 | 0 | 13 | 0 | 0 | 0 | 0
COC(=O)C(=C/C=C/c1ccco1)C(=O)OC | 0 | 0 | 0 | 0 | - | -
CCc1nc2nc(C)c(NS(=O)(=O)c3ccc(F)cc3)c(=O)n2[nH]1 | 0 | 11 | 0 | 0 | 0 | 0
Cc1ccc(OCC(=O)Nc2cc(S(=O)(=O)N3CCCCC3)ccc2C)c([N+](=O)[O-])n1 | 0 | 10 | 0 | 0 | 0 | 0
CCC12CN3CC(CC)(CN(C1)C3c1ccc([N+](=O)[O-])o1)C2=O (stereo not drawn) | 0 | 11 | 0 | 0 | 0 | 0
Cc1sc2nc(SCc3nc4ccccc4[nH]3)n(Cc3ccco3)c(=O)c2c1C | 0 | 0 | 0 | 0 | - | -
SMILES | GC-A act | PLCg1 inh | NPR2 activator | PLCb3 inh | PLCg1 ctr | PLCbeta3 conf
Oc1ccc(C[C@H]2CN([C@@H](Cc3cccc(O)c3)CN3CCC[C@@H]3CN3C(=S)NC[C@@H]3Cc3ccccc3)C(=S)N2CC2CCCCC2)cc1 | 0 | 10 | 0 | 0 | 0 | 0
COC(=O)[C@H](Cc1ccccc1)NC(=O)c1ccc2ccccc2n1 | 0 | 0 | 0 | 0 | - | -
O=C(Cn1[nH]c(=O)c2ccccc2c1=O)NCC1COc2ccccc2O1 (stereo not drawn) | 0 | 0 | 0 | 0 | - | -
O=C(NC(=S)Nc1ccc(N2CCCCC2)cc1)c1ccco1 | 0 | 0 | 0 | 0 | - | -
O=C(CN1CCCCCC1)N/N=C/c1cccs1 | 0 | 16 | 0 | 0 | 0 | 0
Cn1c(=O)c2c(nc(N3CCN(c4ccccn4)CC3)n2Cc2ccc(Cl)cc2Cl)n(C)c1=O | 0 | 11.1 | 0 | 0 | 0 | 0
O=C(CCc1ccncc1)N1CCCC(Nc2ccc(F)cc2)C1 (stereo not drawn) | 0 | 0 | 0 | 0 | - | -
COc1ccc(NC(=O)CCCCCN2C(=O)CCC2=O)cc1Cl | 0 | 0 | 0 | 0 | - | -
CCNC(=S)N/N=C/c1ccc(OCC(=O)Nc2ccc(OC)cc2)c(OC)c1 | 0 | 16 | 55 | 17 | 0 | 0
CC1=C(C(=O)N2CCCCCC2)CC(CC(=O)NC2CCCCC2)C(=O)N1Cc1ccc(C(C)(C)C)cc1 (stereo not drawn) | 0 | 0 | 0 | 0 | - | -
CC(C)CNC(=O)c1cc([N+](=O)[O-])ccc1N1CCOCC1 | 0 | 11 | 0 | 0 | 0 | 0
CCNC(=O)C1(C)CCN1CCS(=O)(=O)c1ccc(C)cc1 (stereo not drawn) | 0 | 0 | 0 | 13 | 0 | 0
O=C(NC1CCCCCCC1)c1ccco1 | 0 | 11.2 | 0 | 0 | 0 | 0
CC(C)(C)C(=O)N1CCN(c2ccc([N+](=O)[O-])c(NCc3cccnc3)c2)CC1 | 0 | 0 | 0 | 0 | - | -
CN(C(=O)COc1cccc(C#N)c1)C1CCS(=O)(=O)C1 (stereo not drawn) | 0 | 11 | 0 | 0 | 0 | 0
COC(=O)[C@H]1C[C@@]2(C)c3ccccc3N(S(=O)(=O)c3ccccc3)[C@H]2N1C(=O)CNC1CCCCC1 | 0 | 0 | 0 | 0 | - | -
O=C1NC(=S)N/C1=C/c1cccnc1 | 0 | 11 | 0 | 0 | 0 | 0
COc1ccc(-c2csc(=Nc3ccccc3)n2CCO)cc1 | 0 | 0 | 0 | 0 | - | -
O=C(/C=C(/c1ccc(Cl)cc1)n1cncn1)c1ccccc1 | 0 | 0 | 0 | 11 | 0 | 0
COc1ccc(-c2csc(N(CC3CCCO3)C(=O)c3ccc(C)cc3)n2)cc1 (stereo not drawn) | 0 | 14 | 0 | 0 | 0 | 0
COc1cccc(N2CCN(S(=O)(=O)c3ccc4c(c3)oc(=O)n4C)CC2)c1 | 0 | 11 | 0 | 0 | 0 | 0
Cc1c(C(O)(c2ccccc2)c2ccccc2)[n+]2ccccc2n1C | 0 | 0 | 0 | 0 | - | -
Cc1ccccc1CSc1n[nH]c(NS(=O)(=O)c2ccccc2)n1 | 0 | 10 | 0 | 0 | 0 | 0
C(=NOCc1ccccc1)c1ccncc1 | 0 | 10 | 0 | 0 | 0 | 0
O=C(COC(=O)CCc1nc2ccccc2s1)Nc1ccc(S(=O)(=O)N2CCOCC2)cc1 | 0 | 0 | 0 | 0 | - | -
O=C(CNCc1ccc(Cl)cc1)Nc1ccc2c(c1)OCCO2 | 0 | 10.2 | 0 | 0 | 0 | 0
CCCCCCCCCCOC(=O)Cn1c(COc2ccc(Cl)cc2)[n+](C)c2ccccc21 | 0 | 13 | 0 | 0 | 0 | 0
Cc1cc(Nc2cccc(Cl)c2Cl)n2ncnc2n1 | 0 | 13 | 39 | 0 | 0 | 0
Cc1ccc(CN(C)C(=O)CCNS(=O)(=O)c2ccccc2)o1 | 0 | 0 | 0 | 0 | - | -
COc1cc(-c2cnc3c(NC=O)cc(-c4ccccc4)cn23)cc(OC)c1OC | 0 | 0 | 0 | 0 | - | -
